Test results as given in PubChem BioAssay (EPA / NIEHS).
Activity calls are given as the source filed them. Rule for the calls: active = hit-call score of the fitted dose curve at least 0.9, where 1 is the maximum; inactive = score below 0.9.

Experiments:
[1] = target: Transcription factor E2F1 (Homo sapiens) (UniProt Q01094); experiment: ATG_E2F_CIS: Attagene CIS-FACTORIAL HepG2 Assay for human E2F Transcription Factor 1 (AID 2282935); settings: HepG2 Attagene cis-reporter, E2F reporter RNA transcripts; actives raise or lower the signal
Sequence of Transcription factor E2F1 (Homo sapiens) (Q01094 whole entry, looked up): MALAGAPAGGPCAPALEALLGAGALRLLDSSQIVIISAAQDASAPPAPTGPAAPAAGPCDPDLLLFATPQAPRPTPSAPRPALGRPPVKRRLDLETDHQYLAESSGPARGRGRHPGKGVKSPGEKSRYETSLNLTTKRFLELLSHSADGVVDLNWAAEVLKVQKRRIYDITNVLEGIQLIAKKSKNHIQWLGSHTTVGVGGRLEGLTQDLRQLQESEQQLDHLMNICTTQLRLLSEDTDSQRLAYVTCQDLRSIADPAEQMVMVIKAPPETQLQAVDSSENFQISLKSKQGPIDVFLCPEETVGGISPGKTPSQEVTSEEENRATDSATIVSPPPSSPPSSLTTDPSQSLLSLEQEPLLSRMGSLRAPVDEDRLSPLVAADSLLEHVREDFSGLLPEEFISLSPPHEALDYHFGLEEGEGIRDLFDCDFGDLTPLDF
Outline: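 First, HepG2 cells were transfected with reporter transcription units. Next, they were dosed for 24 h. Then RNA was isolated, converted to cDNA, PCR-amplified, FAM-labeled, HpaI-digested and analyzed by capillary electrophoresis.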

[2] = ATG_E_Box_CIS: Attagene CIS-FACTORIAL HepG2 Assay for human Enhancer Box (E-box) (AID 2282936); settings: HepG2 E-box cis-reporter transcription, actives raise or lower the signal
Outline: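 Endogenous transcription factor activity was sensed in human HepG2 liver cells through transfected cis-promoter reporter units. After 24 h of dosing, total RNA was reverse-transcribed and reporter cDNA resolved by capillary electrophoresis.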

[3] = ATG_M_61_CIS: Attagene CIS-FACTORIAL HepG2 Assay for M61 Transcription Factor (Internal Marker) (AID 2282937); settings: HepG2 Attagene CIS-FACTORIAL M61 internal marker reporter; actives raise or lower the signal
Outline: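 Endogenous transcription factor activity in HepG2 is read through transiently transfected cis-element reporter units. After 24 h dosing, RNA undergoes reverse transcription, PCR and primer extension with 6-FAM before capillary electrophoresis; DMSO-referenced bidirectional fit.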

[4] = ATG_EGR_CIS: Attagene CIS-FACTORIAL HepG2 Assay for human Early Growth Response 1 (EGR1) (AID 2282938); settings: HepG2 Attagene CIS-FACTORIAL EGR reporter mRNA; actives raise or lower the signal
Outline: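 Activity is taken as induction or loss of reporter mRNA versus DMSO, fitted bidirectionally. Transcripts from cis-regulated reporter units in transiently transfected HepG2 were measured after 24 h by RT-PCR with capillary electrophoresis.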

[5] = ATG_M_19_CIS: Attagene CIS-FACTORIAL HepG2 Assay for M19 Transcription Factor (Internal Marker) (AID 2282939); settings: HepG2 Attagene CIS-FACTORIAL M19 internal marker reporter; actives raise or lower the signal
Outline: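 Internal marker readout, fitted in both directions against DMSO, from HepG2 cells carrying transfected cis-element reporter constructs; RT-PCR and capillary electrophoresis of reporter mRNA after 24 h exposure.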

[6] = ATG_ERE_CIS: Attagene CIS-FACTORIAL HepG2 Assay for Estrogen Response Element (ERE) (AID 2282940); settings: HepG2 ERE cis-reporter, Attagene RNA transcript; actives raise or lower the signal
Outline: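 After 24 h compound treatment, RNA from transfected HepG2 cells was reverse-transcribed, reporter cDNA PCR-amplified, FAM-labelled, HpaI-cut and resolved by capillary electrophoresis. ERE-driven cis reporter transcripts reflect endogenous factors; gain or loss scored against DMSO.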

[7] = ATG_Ets_CIS: Attagene CIS-FACTORIAL HepG2 Assay for human Erythroblast Transformation Specific (ETS) (AID 2282941); settings: HepG2 ETS cis-reporter transcription, actives raise or lower the signal
Outline: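 Multiplexed reporter transcript profiling: HepG2, 24 h treatment, total RNA to cDNA, PCR, 6-FAM labelling, HpaI cut, capillary electrophoresis. Gain- or loss-of-signal fitted against DMSO.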

[8] = target: Hepatocyte nuclear factor 3-beta (Homo sapiens) (UniProt Q9Y261); experiment: ATG_FoxA2_CIS: Attagene CIS-FACTORIAL HepG2 Assay for human Forkhead box A2 (FOXA2) (AID 2282942); settings: HepG2 cis-reporter transcription factor activity, 24 h; actives raise or lower the signal
Sequence of Hepatocyte nuclear factor 3-beta (Homo sapiens) (Q9Y261 whole entry, looked up): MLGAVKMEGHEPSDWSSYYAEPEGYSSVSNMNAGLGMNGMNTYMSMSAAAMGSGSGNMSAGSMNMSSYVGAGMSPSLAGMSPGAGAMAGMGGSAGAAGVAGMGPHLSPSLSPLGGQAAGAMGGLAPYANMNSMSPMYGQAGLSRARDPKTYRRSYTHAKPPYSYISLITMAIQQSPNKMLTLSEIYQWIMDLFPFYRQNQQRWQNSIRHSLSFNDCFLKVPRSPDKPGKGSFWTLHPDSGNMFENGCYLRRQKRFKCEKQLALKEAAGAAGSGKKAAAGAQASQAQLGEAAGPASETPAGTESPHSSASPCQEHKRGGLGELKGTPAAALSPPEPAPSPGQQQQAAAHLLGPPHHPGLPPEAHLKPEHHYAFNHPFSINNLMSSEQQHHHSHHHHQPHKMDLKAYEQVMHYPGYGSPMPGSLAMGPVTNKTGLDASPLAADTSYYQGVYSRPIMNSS
Outline: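 Reporter transcript induction is measured by fluorescence after capillary electrophoresis of RT-PCR products from HepG2 cells exposed 24 h. Cis-regulated reporter units report endogenous factor activity; curves fitted both directions against DMSO.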

[9] = ATG_FoxO_CIS: Attagene CIS-FACTORIAL HepG2 Assay for human Forkhead box O (FoxO) (AID 2282943); settings: HepG2 Attagene cis-reporter, FoxO element, mRNA; actives raise or lower the signal
Outline: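 Values reflect reporter mRNA induction or loss in HepG2 cells 24 h post-dosing, fitted bidirectionally with DMSO as negative control and baseline. Detection used RT-PCR and fluorescence capillary electrophoresis.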

[10] = ATG_GATA_CIS: Attagene CIS-FACTORIAL HepG2 Assay for human GATA Binding Protein (AID 2282944); settings: HepG2 GATA cis-element reporter, Attagene multiplex mRNA; actives raise or lower the signal
Outline: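 Reporter transcripts from a GATA cis-regulated unit, among multiplexed reporters in transfected HepG2 cells, were measured by RT-PCR with capillary electrophoresis after 24 h dosing. Induction or loss scored relative to DMSO.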

[11] = ATG_GLI_CIS: Attagene CIS-FACTORIAL HepG2 Assay for human Zinc Finger Protein GLI1 (AID 2282945); settings: HepG2, Attagene cis-factorial reporter mRNA, GLI element; actives raise or lower the signal
Outline: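 HepG2 cells transiently transfected with cis-promoter multiplexed reporter units report endogenous transcription factor activity. After 24 h chemical exposure, reporter mRNA was quantified by RT-PCR, 6-FAM labelling, HpaI digestion and capillary electrophoresis, with bidirectional fitting against DMSO.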

[12] = target: Bile acid receptor (Homo sapiens) (UniProt Q96RI1); experiment: ATG_IR1_CIS: Attagene CIS-FACTORIAL HepG2 Assay for human Nuclear Receptor Subfamily 1 Group H Member 4 (NR1H4), IR1 submotif (AID 2282946); settings: IR1 reporter transcription, actives raise or lower the signal
Sequence of Bile acid receptor (Homo sapiens) (Q96RI1 whole entry, looked up): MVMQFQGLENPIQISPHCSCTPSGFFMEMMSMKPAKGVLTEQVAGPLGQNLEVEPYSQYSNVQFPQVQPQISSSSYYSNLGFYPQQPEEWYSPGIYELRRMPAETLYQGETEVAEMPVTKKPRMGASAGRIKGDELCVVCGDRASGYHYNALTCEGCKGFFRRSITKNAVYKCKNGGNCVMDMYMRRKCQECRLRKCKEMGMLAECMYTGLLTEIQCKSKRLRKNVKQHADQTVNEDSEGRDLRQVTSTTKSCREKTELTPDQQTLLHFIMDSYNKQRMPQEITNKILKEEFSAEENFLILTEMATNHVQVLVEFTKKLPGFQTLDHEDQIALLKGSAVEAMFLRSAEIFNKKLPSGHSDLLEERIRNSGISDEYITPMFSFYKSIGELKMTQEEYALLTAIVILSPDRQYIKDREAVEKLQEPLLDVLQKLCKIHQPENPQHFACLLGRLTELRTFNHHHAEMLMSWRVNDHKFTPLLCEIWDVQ
Outline: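 Readout: reporter transcript levels by RT-PCR with fluorescent capillary electrophoresis, from HepG2 cells transiently transfected with multiplexed cis-regulated reporters and dosed 24 h. Gain- or loss-of-signal fitted versus DMSO negative control.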

[13] = ATG_ISRE_CIS: Attagene CIS-FACTORIAL HepG2 Assay for human Interferon Regulatory Factor 1 (IRF1) binding to an Interferon-Stimulated Response Element (ISRE) (AID 2282948); settings: HepG2 ISRE cis-reporter (Attagene), mRNA transcription readout; actives raise or lower the signal
Outline: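 Signal reflects induction or loss of ISRE-linked reporter mRNA in transiently transfected HepG2 cells after a 24 h treatment, detected by fluorescent RT-PCR fragments on capillary electrophoresis and normalised to DMSO.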

[14] = ATG_M_32_CIS: Attagene CIS-FACTORIAL HepG2 Assay for M32 Transcription Factor (Internal Marker) (AID 2282949); settings: HepG2 Attagene cis-factorial M32 reporter, mRNA; actives raise or lower the signal;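 note: background control marker of the multiplexed CIS panel rather than a real target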
Outline: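 HepG2 human liver cells transiently transfected with cis-promoter-driven multiple reporter transcription units, dosed 24 h. Reporter mRNA quantified by RT-PCR, FAM-labelled primer extension, HpaI digest and capillary electrophoresis; bidirectional fit versus DMSO baseline.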

[15] = ATG_M_06_CIS: Attagene CIS-FACTORIAL HepG2 Assay for M06 Transcription Factor (Internal Marker) (AID 2282950); settings: HepG2 Attagene CIS-FACTORIAL M06 internal marker reporter; actives raise or lower the signal
Outline: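 Serves as a background control readout. Transfected HepG2 exposed to compounds for 24 h, then reporter transcripts quantified by fluorescent RT-PCR and capillary electrophoresis. Both directions fitted against DMSO baseline.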

[16] = target: Hypoxia-inducible factor 1-alpha (Homo sapiens) (UniProt Q16665); experiment: ATG_HIF1a_CIS: Attagene CIS-FACTORIAL HepG2 Assay for human Hypoxia Inducible Factor 1 (HIF1A) (AID 2282951); settings: HepG2 Attagene cis-factorial HIF1a reporter transcription; actives raise or lower the signal
Sequence of Hypoxia-inducible factor 1-alpha (Homo sapiens) (Q16665 whole entry, looked up): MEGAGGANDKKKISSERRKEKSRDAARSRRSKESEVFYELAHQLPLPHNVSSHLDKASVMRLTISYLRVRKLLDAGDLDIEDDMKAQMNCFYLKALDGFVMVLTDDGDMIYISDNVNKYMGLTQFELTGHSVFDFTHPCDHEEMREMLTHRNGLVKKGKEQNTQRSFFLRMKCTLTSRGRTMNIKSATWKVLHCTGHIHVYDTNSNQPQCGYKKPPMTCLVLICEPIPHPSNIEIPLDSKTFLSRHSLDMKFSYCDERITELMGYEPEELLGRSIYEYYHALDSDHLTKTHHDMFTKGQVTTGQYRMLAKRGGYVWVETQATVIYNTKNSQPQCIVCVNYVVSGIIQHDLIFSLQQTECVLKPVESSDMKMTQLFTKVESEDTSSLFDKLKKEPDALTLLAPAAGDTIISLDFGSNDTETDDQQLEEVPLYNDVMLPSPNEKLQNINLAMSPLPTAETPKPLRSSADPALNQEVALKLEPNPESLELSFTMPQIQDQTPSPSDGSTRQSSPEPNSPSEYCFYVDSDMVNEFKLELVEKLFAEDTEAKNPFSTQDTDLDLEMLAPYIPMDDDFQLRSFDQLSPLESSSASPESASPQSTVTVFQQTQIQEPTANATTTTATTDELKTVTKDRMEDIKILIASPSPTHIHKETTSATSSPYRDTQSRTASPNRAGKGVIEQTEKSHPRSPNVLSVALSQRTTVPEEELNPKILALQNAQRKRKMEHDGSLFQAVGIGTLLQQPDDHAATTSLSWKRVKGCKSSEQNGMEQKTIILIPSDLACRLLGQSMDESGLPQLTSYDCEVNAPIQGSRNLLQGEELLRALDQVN
Outline: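 Fluorescence intensity of capillary-separated, 6-FAM-labelled reporter amplicons gives mRNA induction in HepG2 cells carrying transfected cis-promoter reporter units; cells exposed 24 h, responses fitted up or down from DMSO.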

[17] = target: Hepatocyte nuclear factor 6 (Homo sapiens) (UniProt Q9UBC0); experiment: ATG_HNF6_CIS: Attagene CIS-FACTORIAL HepG2 Assay for human Hepatocyte Nuclear Factor 6 (HNF6) (AID 2282952); settings: HepG2 Attagene cis-factorial HNF6 reporter transcription; actives raise or lower the signal
Sequence of Hepatocyte nuclear factor 6 (Homo sapiens) (Q9UBC0 whole entry, looked up): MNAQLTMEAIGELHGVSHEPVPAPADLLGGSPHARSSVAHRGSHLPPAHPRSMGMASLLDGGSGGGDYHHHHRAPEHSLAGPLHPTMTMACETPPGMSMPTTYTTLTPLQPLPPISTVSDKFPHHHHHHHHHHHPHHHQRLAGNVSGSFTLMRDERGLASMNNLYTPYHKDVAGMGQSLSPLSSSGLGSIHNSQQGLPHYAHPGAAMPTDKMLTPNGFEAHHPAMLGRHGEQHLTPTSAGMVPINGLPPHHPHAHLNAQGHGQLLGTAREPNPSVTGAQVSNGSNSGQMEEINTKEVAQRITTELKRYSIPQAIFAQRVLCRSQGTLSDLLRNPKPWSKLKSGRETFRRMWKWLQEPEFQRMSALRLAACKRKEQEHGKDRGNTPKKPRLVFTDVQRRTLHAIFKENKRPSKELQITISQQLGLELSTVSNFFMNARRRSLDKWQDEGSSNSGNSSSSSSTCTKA
Outline: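 Endogenous factor activity read in transiently transfected HepG2 via promoter-regulated reporter transcripts. RNA harvested 24 h post-dosing, reverse-transcribed, PCR-amplified, FAM-labelled, HpaI-digested and resolved by capillary electrophoresis; fitted in both directions against DMSO.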

[18] = target: Heat shock factor protein 1 (Homo sapiens) (UniProt Q00613); experiment: ATG_HSE_CIS: Attagene CIS-FACTORIAL HepG2 Assay for human Heat Shock Transcription Factor 1 (HSE) (AID 2282953); settings: HepG2 HSE cis-reporter, Attagene RNA transcription; actives raise or lower the signal
Sequence of Heat shock factor protein 1 (Homo sapiens) (Q00613 whole entry, looked up): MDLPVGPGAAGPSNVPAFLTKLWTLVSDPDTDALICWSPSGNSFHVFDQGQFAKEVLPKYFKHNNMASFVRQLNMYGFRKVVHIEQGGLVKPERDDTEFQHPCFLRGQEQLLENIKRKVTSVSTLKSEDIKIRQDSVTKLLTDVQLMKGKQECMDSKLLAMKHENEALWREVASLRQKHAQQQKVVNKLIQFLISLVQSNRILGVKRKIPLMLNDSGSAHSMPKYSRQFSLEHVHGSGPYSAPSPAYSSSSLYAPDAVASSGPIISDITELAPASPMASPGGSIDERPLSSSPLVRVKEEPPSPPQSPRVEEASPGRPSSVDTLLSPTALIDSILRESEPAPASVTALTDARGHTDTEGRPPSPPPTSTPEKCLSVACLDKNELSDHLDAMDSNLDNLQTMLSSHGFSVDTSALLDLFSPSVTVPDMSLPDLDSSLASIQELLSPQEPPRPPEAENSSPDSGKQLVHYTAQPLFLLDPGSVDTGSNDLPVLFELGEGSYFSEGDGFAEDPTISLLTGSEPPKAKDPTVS
Outline: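 Endogenous transcription factor activity in transiently transfected HepG2, read as reporter mRNA by RT-PCR with fluorescent capillary electrophoresis after 24 h. Gain or loss of signal fitted versus DMSO baseline.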

[19] = ATG_MRE_CIS: Attagene CIS-FACTORIAL HepG2 Assay for human Metal Responsive Element (MRE) (AID 2282954); settings: HepG2 MRE cis-reporter transcription, Attagene multiplex; actives raise or lower the signal
Outline: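 Cells were transfected with cis-promoter reporter transcription units, then dosed for 24 h. RNA was reverse-transcribed, amplified, fluorescently labelled and resolved by capillary electrophoresis, and activity was fitted in both directions relative to DMSO.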

[20] = ATG_GRE_CIS: Attagene CIS-FACTORIAL HepG2 Assay for human Glucocorticoid Response Elements (GRE) (AID 2282947); settings: HepG2 GRE cis-reporter, Attagene multiplex mRNA; actives raise or lower the signal
Outline: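 Cells (HepG2) bearing transfected cis-promoter reporter transcription units were treated with chemical for 24 hours. Reporter mRNA was measured via RT-PCR with capillary electrophoresis, and activity was fitted in both directions relative to DMSO.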

Measured: outcome

COCC(=O)N(c1c(C)cccc1C)C(C)C(=O)OC (configuration not stated)
not listed: [20]
inactive: all other assays above

Clc1cccc(C(Cl)(Cl)Cl)n1
not listed: [20]
inactive: all other assays above

Nc1c(Cl)c(F)nc(OCC(=O)O)c1Cl
not listed: [12]
inactive: all other assays above
